Inconclusive results are not listed. Where a call stands in place of a potency, no number is given. Activity calls are given as the source filed them. Calls follow the shape of the dose curve; as a rule, active = well fitted inhibition curve with a large enough effect; inconclusive = small, poorly fitted or top-dose-only effect, or effect the other way; inactive = flat fitted curve, though single readings scatter.
These compounds were tested against ATP-dependent 6-phosphofructokinase (Trypanosoma brucei brucei) (UniProt O15648) (assay: qHTS Assay to Find Inhibitors of T. brucei phosphofructokinase: hit validation (AID 492961)). Settings: T. brucei PFK, ADP-Glo luminescence; series mostly up to 51.4 µM.
Sequence of ATP-dependent 6-phosphofructokinase (Trypanosoma brucei brucei) (O15648 whole entry, looked up): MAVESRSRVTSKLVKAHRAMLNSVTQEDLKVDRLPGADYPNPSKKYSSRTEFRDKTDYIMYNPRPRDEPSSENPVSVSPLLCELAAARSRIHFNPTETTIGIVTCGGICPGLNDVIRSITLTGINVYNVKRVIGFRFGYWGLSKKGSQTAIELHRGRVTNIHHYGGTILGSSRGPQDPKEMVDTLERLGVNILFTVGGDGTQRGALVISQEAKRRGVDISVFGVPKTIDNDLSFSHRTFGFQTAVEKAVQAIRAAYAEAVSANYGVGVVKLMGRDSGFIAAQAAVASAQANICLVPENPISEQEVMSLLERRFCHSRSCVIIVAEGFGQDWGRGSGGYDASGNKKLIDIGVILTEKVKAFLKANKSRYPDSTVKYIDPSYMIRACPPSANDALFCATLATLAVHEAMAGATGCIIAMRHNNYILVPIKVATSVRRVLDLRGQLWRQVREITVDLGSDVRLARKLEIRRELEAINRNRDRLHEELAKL
Method in brief: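 ADP-Glo luminescence read-out of ADP formed by 1.25 nM PFK from 0.1 mM ATP and 0.5 mM F6P (TEA pH 8.0, 45 min, RT). Compounds titrated; activity normalized to no-enzyme and full-enzyme controls.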
In the case of `CN(C)CCCN1c2ccccc2C(C)(C)c2ccccc21`, the Potency is reported as “inactive”. `CO[C@H]1C[C@@H]2CC[C@@H](C)[C@@](O)(O2)C(=O)C(=O)N2CCCC[C@H]2C(=O)O[C@H]([C@H](C)C[C@@H]2CC[C@@H](OCCO)[C@H](OC)C2)CC(=O)[C@H](C)/C=C(\C)[C@@H](O)[C@@H](OC)C(=O)[C@H](C)C[C@H](C)/C=C/C=C/C=C/1C` was tested, and the Potency was “inactive”. For `O=S(=O)(O)c1cc(O)c2c(N=Nc3ccc(Nc4ccccc4)c4c(S(=O)(=O)O)cccc34)cc(S(=O)(=O)O)cc2c1`, the Potency was “inactive”. `Cc1c(C)c2c(c(C)c1O)CC[C@@](C)(CCC[C@H](C)CCC[C@H](C)CCCC(C)C)O2` was tested, and the Potency was “inactive”. `CCOc1ccc(N=Nc2ccc(N)cc2N)cc1` was tested, and the Potency was “inactive”. In the case of `CCCCCCCCCCCC[n+]1ccc2ccccc2c1`, the Potency is reported as “inactive”. `CC(NNC(=O)c1ccccc1)c1ccccc1` (centres undefined) was tested, and the Potency was “inactive”. In the case of `CC[C@@]1(O)C(=O)OCc2c1cc1n(c2=O)Cc2cc3c([N+](=O)[O-])cccc3nc2-1`, the Potency is reported as “inactive”. With `CC1(C)C(C=C(Cl)Cl)C1C(=O)OCc1cccc(Oc2ccccc2)c1` (centres undefined) the Potency was “inactive”. `CC1=C(/C=C/C(C)=C/C=C/C(C)=C/C=C/C=C(C)/C=C/C=C(C)/C=C/C2=C(C)CCCC2(C)C)C(C)(C)CCC1` was tested, and the Potency was “inactive”. In the case of `O=CCCCC=O`, the Potency is reported as “inactive”. `C[C@@H]1CCC2[C@@H](C)[C@@H](O)O[C@@H]3O[C@@]4(C)CC[C@@H]1[C@@]23OO4` (some centres undefined) was tested, and the Potency was “inactive”. `CN1C(=O)CN2CCc3ccccc3C2c2cc(Cl)ccc21` (centres undefined) was tested, and the Potency was “inactive”. For `CC1=CCC(C(C)(C)O)CC1` (centres undefined), the Potency was “inactive”. For `CCCCCCCC(=O)O`, the Potency was “inactive”. In the case of `COc1cc(-c2ccc(-[n+]3nc(-c4ccccc4)nn3-c3ccc([N+](=O)[O-])cc3)c(OC)c2)ccc1-[n+]1nc(-c2ccccc2)nn1-c1ccc([N+](=O)[O-])cc1`, the Potency is reported as “inactive”. In the case of `CC(C)(C)NC(=O)[C@@H]1C[C@@H]2CCCC[C@@H]2CN1C[C@@H](O)[C@H](Cc1ccccc1)NC(=O)[C@H](CC(N)=O)NC(=O)c1ccc2ccccc2n1`, the Potency is reported as “inactive”. `CCN(CC)CCOc1ccc(-c2nc3cc(Cl)ccc3s2)cc1` was tested, and the Potency was “inactive”. For `O=C(Nc1ccc(Br)cc1)c1cc(Br)c(Br)s1`, the Potency was “inactive”. With `Clc1cc(Cl)c(OCC#CI)cc1Cl` the Potency was 12.6 µM (active). For `CC(C)=O`, the Potency was “inactive”. `CC(C)N=c1cc2n(-c3ccc(Cl)cc3)c3ccccc3nc-2cc1Nc1ccc(Cl)cc1` was tested, and the Potency was “inactive”. With `CC1(C)S[C@@H]2[C@H](NC(=O)[C@@H](NC(=O)N3CCNC3=O)c3ccccc3)C(=O)N2[C@H]1C(=O)O` the Potency was “inactive”. With `CC(C)(C)C(=O)OCOC(=O)[C@@H]1N2C(=O)[C@@H](N=CN3CCCCCC3)[C@H]2SC1(C)C` the Potency was “inactive”. `CC(=O)Oc1cc(C)c(OC(C)=O)c2ccccc12` was tested, and the Potency was “inactive”. With `CC1=C(/C=C/C(C)=C/C=C/C(C)=C/C=C/C=C(C)/C=C/C=C(C)/C=C/C2=C(C)C(=O)CCC2(C)C)C(C)(C)CCC1=O` the Potency was “inactive”. With `COC(=O)C1=C(C#N)NC(C)=C(C(=O)OC(C)C)C1c1cccc([N+](=O)[O-])c1` (centres undefined) the Potency was “inactive”. In the case of `CCCCCCCCCCCCCCCC(=O)OCC(COC(=O)CCCCCCCCCCCCCCC)OC(=O)CCCCCCCCCCCCCCC`, the Potency is reported as “inactive”. In the case of `C[C@]12CCC(=O)C=C1CC[C@@H]1[C@@H]2[C@@H](O)C[C@@]2(C)[C@H]1CC[C@]2(O)C(=O)COP(=O)(O)O`, the Potency is reported as “inactive”. `CCOC(C)=O` was tested, and the Potency was “inactive”. For `Cc1ccccc1`, the Potency was “inactive”. In the case of `Cc1cn([C@H]2C[C@H](O)[C@@H](CO)O2)c(=O)[nH]c1=O`, the Potency is reported as “inactive”. For `O=C(COc1ccc(Cl)cc1)OCCNC12CC3CC(CC(C3)C1)C2`, the Potency was “inactive”. For `CCCCC(C)(O)C/C=C/[C@H]1[C@H](O)CC(=O)[C@@H]1CCCCCCC(=O)OC` (some centres undefined), the Potency was “inactive”.

— PubChem BioAssay (NCATS)
Potency is read from the fitted curve at half-maximal effect.
